Each structure is given as a SMILES string.
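Further: TDF is a line of transformed human dermal fibroblasts of mesenchymal origin.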

This assay concerns HCC1569. Put plainly: H1.0 immunofluorescence intensity relative to DMSO (% of DMSO); higher = stronger H1.0 induction, active = 140 or more. As to conditions: concentration: 10 µM; 24 h. The gist of the method:
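Cells were seeded at 800 per well in 384-well plates with RPMI containing 10% FBS; both HCC1569 and TDF lines were used. Compounds were added at 10 µM for 24 h at 37 °C, in triplicate, before fixation in 3.7% formaldehyde and staining with a rabbit anti-H1.0 antibody, an AlexaFluor 647 secondary and DAPI. H1.0 nuclear intensity or cell number is reported as percent of the plate control using the median of replicates, and HCC1569 values were smoothed for positional effects.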
Take `O=C1Cc2c([nH]c3ccc([N+](=O)[O-])cc23)-c2ccccc2N1` [Alsterpaullone]: the H1.0 immunofluorescence intensity was 99.1 (inactive).
For `O=C1c2ccccc2-c2n[nH]c3cccc1c23`, the H1.0 immunofluorescence intensity was 138 (inactive).
For the molecule `CC1COc2c(N3CCN(C)CC3)c(F)cc3c(=O)c(C(=O)O)cn1c23` (stereo not given) [Ofloxacin], the H1.0 immunofluorescence intensity is 96.5 (inactive).
For `CCCCCCCCCCCCCCCC(=O)OCC=C(C)C=CC=C(C)C=CC1=C(C)CCCC1(C)C` [Retinyl palmitate], the H1.0 immunofluorescence intensity was 101 (inactive).
For the molecule `CCOC(=O)OC(C)OC1=C(C(=O)Nc2ccccn2)N(C)S(=O)(=O)c2ccccc21` (stereo not given) [Ampiroxicam], the H1.0 immunofluorescence intensity was 116 (inactive).
For `Nc1cc(=O)nc(N)[nH]1` [2,6-Diamino-4-pyrimidinone], the H1.0 immunofluorescence intensity was 97.1 (inactive).
Then `CS(=O)(=O)O.O=C1Nc2ccc(-c3cccnc3)cc2C1=Cc1ccc[nH]1` [JAK3 Inhibitor VI], with 130 (inactive).
For `COc1cc(CC(=O)O)ccc1O` [4-Hydroxy-3-methoxyphenylacetic acid], the H1.0 immunofluorescence intensity is 97 (inactive).
Then `Cl.Cl.Fc1ccc(C(c2ccc(F)cc2)N2CCN(CC=Cc3ccccc3)CC2)cc1` [Flunarizine.2HCl], with 112 (inactive); and `O=c1cc(-c2ccc(O)c(O)c2)oc2cc(O)cc(O)c12` [Luteolin], with 120 (inactive).
Take `COC1C(OC(N)=O)C(O)C(Oc2ccc3c(O)c(NC(=O)c4ccc(O)c(CC=C(C)C)c4)c(=O)oc3c2C)OC1(C)C.[Na+]` (stereo not given) [Novobiocin.Na]: the H1.0 immunofluorescence intensity is 103 (inactive).
As for `CC1CCc2c(N3CCC(O)CC3)c(F)cc3c(=O)c(C(=O)O)cn1c23` (stereo not given) [Nadifloxacin], the H1.0 immunofluorescence intensity is 101 (inactive).
Regarding `C[N+]1(CCCCC[N+]2(C)CCCC2)CCCC1.O=C([O-])C(O)C(O)C(=O)O.O=C([O-])C(O)C(O)C(=O)O` [Pentolinium di[L(+)-tartrate]], the H1.0 immunofluorescence intensity was 101 (inactive).
Turning to `O=C(Nc1cccc(C(=O)Nc2ccc(S(=O)(=O)[O-])c3cc(S(=O)(=O)[O-])cc(S(=O)(=O)[O-])c23)c1)Nc1cccc(C(=O)Nc2ccc(S(=O)(=O)[O-])c3cc(S(=O)(=O)[O-])cc(S(=O)(=O)[O-])c23)c1.[Na+].[Na+].[Na+].[Na+].[Na+].[Na+]`, the H1.0 immunofluorescence intensity is 96 (inactive).
As for `CSc1nc(-c2ccnc(NC(C)c3ccccc3)c2)c(-c2ccc(F)cc2)[nH]1` (stereo not given) [p38 MAP Kinase Inhibitor III], the H1.0 immunofluorescence intensity was 113 (inactive).
For the molecule `CCC1=C(C)CN(C(=O)NCCc2ccc(S(=O)(=O)NC(=O)NC3CCC(C)CC3)cc2)C1=O` (stereo not given) [Glimepiride], the H1.0 immunofluorescence intensity was 106 (inactive).
Then `CN1CCN(c2c(F)cc3c(=O)c(C(=O)O)cn(CCF)c3c2F)CC1` [Fleroxacin], with 112 (inactive); and `CC(C)CC(NC(=O)C1OC1C(=O)O)C(=O)NCCCCN=C(N)N` (stereo not given), with 97.3 (inactive); and `Cl.NCC1OC(C23CC4CC(CC(C4)C2)C3)Cc2c1ccc(O)c2O` (stereo not given), with 129 (inactive).
Regarding `CC[C@H](C(=O)Nc1ccccc1N1CCCC1)c1ccccc1` [(2S)-2-Phenyl-N-[2-(1-pyrrolidinyl)phenyl]butanamide], the H1.0 immunofluorescence intensity is 105 (inactive).
For `Cc1cccc(-c2[nH]ncc2-c2ccc3ncccc3n2)n1`, the H1.0 immunofluorescence intensity is 92.8 (inactive).
With `Brc1c(NC2=NCCN2)ccc2nccnc12`, the H1.0 immunofluorescence intensity is 96.8 (inactive).
`CN(C)CCC(CSc1ccccc1)Nc1ccc(S(=O)(=O)NC(=O)c2ccc(N3CCN(Cc4ccccc4-c4ccc(Cl)cc4)CC3)cc2)cc1[N+](=O)[O-]` (stereo not given): the H1.0 immunofluorescence intensity was 129 (inactive).
As to `CCC=CCC=CCC=CCC=CC=CC(O)CCCC(=O)O` (racemic), the H1.0 immunofluorescence intensity was 99 (inactive).
Consider `CCCCCC(O)C=CC1C(O)CC2OC(=CCCCC(=O)[O-])CC21.[Na+]` (stereo not given) [Prostaglandin I2 Na], for which the H1.0 immunofluorescence intensity is 98.3 (inactive).
Then `O=C(c1cc2cc(O)ccc2[nH]1)c1cc2cc(O)ccc2[nH]1` [Flt-3 Inhibitor II], with 195 (active).
In the case of `Cc1nc2c([nH]1)c(=O)n(C)c(=O)n2Cc1ccco1` [Furafylline], the H1.0 immunofluorescence intensity was 103 (inactive).
Then `CC(C)NCC(O)COc1ccc(CCOCC2CC2)cc1.Cl` (stereo not given) [Betaxolol hydrochloride], with 89.4 (inactive); and `CN(CCOc1ccc(CC2SC(=O)NC2=O)cc1)c1ccccn1.O=C(O)C=CC(=O)O` (stereo not given) [Rosiglitazone maleate], with 101 (inactive).
Take `CC(=O)CCCCn1c(=O)c2c(ncn2C)n(C)c1=O` [Pentoxifylline]: the H1.0 immunofluorescence intensity was 105 (inactive).
Then `CC(=O)OCC(CCn1cnc2cnc(N)nc21)COC(C)=O` [Famciclovir], with 111 (inactive); and `O=C(O)c1ccccc1C(=O)Nc1ccc(-c2ccccc2)cc1` [2-[([1,1'-biphenyl]-4-ylamino)carbonyl]benzoic acid], with 95.6 (inactive).
As to `COc1ccc(C=CC(=O)Nc2ccccc2C(=O)O)cc1OC` [Tranilast], the H1.0 immunofluorescence intensity was 102 (inactive).
Turning to `O=C(COc1ccc(C(=O)c2ccccc2)cc1)NC1CCN(Cc2ccccc2)CC1` [2-(4-benzoylphenoxy)-N-(1-benzyl-4-piperidinyl)acetamide], the H1.0 immunofluorescence intensity was 158 (active).
For the molecule `COC(C)(C)CCCC(C)CC=CC(C)=CC(=O)O` (stereo not given) [Methoprene acid], the H1.0 immunofluorescence intensity was 94.6 (inactive).
Turning to `CCCCCC=CCC=CCCCCCCCC(=O)NCC(=O)O` [N-Linoleoylglycine], the H1.0 immunofluorescence intensity was 103 (inactive).
Then `CCCCC(=O)O[C@]1(C(=O)CO)[C@@H](C)C[C@H]2[C@@H]3CCC4=CC(=O)C=C[C@]4(C)[C@@]3(F)[C@@H](O)C[C@@]21C`, with 103 (inactive); and `COc1cc(Nc2c(C#N)cnc3cc(OCCCN4CCN(C)CC4)c(OC)cc23)c(Cl)cc1Cl` [Bosutinib], with 39.6 (inactive).
Consider `Nc1ncnc2c1ncn2C1CCCO1` (stereo not given), for which the H1.0 immunofluorescence intensity was 183 (active).
Regarding `CCCCCC=CCC(O)C=CC=CC=CC(O)CCCC(=O)O` [5(S),12(R)-DIHETE all trans], the H1.0 immunofluorescence intensity is 101 (inactive).

Values taken from the supplement of paper PMC7156485.
